Assay [1] concerns Zika virus NS2B-NS3 protease (unlinked complex). In words: Primary screen GU Rhodamine qHTS for Zika virus inhibitors: Unlinked NS2B-NS3 protease assay (AID 1347159). Note: nearly all actives have a fitted effect of over 60% in size. The essentials: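 Unlinked NS2B/NS3, 25 nM; Rhod110 peptide, 1.5 microM; compounds, up to 114 microM. Reaction run 15 min at RT in 10 mM Tris-HCl pH 8.0, 0.01% Tween 20; kinetic fluorescence change fitted with a 4-parameter Hill model.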

Assay [2] concerns Zika virus NS2B-NS3 protease (linked construct). Description: Primary screen NINDS Rhodamine qHTS for Zika virus inhibitors (AID 1347160). Note: nearly all actives have a fitted effect of over 55% in size. Put shortly: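 Single-chain NS2B-NS3 protease, 25 nM, pH 8.0; compounds preincubated 15 min. Activity: Rhodamine110 release from 1.5 microM substrate over 15 min, room temperature, data fitted to 4-parameter Hill.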

SMILES strings stand for the structures. Inconclusive results are not listed. Unmarked numbers belong to inactive results. Calls of active or inactive are those of the source. Calls come from the whole dose curve; as a rule, active = well fitted inhibition curve with a large enough effect; inconclusive = small, poorly fitted or top-dose-only effect; inactive = no such curve, though single readings can be large or run the other way.
% is set by controls: 0 for no effect and ±100 for the full control effect.

For `CN1CCN(c2ccc(C(=O)Nc3n[nH]c4ccc(Cc5cc(F)cc(F)c5)cc34)c(NC3CCOCC3)c2)CC1`, the Potency result in assay [1] and in assay [2] was “inactive” each time.

Turning to `Cc1nc(NC(=O)N2CCCC2C(N)=O)sc1-c1csc(C(C)(C)C)n1` (centres undefined), the Potency result in assay [1] and in assay [2] was “inactive” throughout.

`c1cc(Nc2cc(C3CC3)[nH]n2)nc(Nc2ccc3nc[nH]c3c2)n1`: the Potency entry in assay [1] and in assay [2] was “inactive” throughout.

As to `C/C=C1\[C@H](O[C@@H]2O[C@H](CO)[C@@H](O)[C@H](O)[C@H]2O)OC=C(C(=O)OC)[C@H]1CC(=O)O`, the Potency result in assay [1] and in assay [2] was “inactive” each time.

Regarding `C=C(C(=O)O)C1CC(O)C2(C)CCCC(=C)C2C1` (centres undefined), the Potency result in assay [1] and in assay [2] was “inactive” throughout.

`Cc1cc(C)c(Nc2ccnc(Nc3ccc(C#N)cc3)n2)c(C)c1`: the Potency result in assay [1] and in assay [2] was “inactive” in each case.

On to `C=C1C(O)C(O)C2(CC3C(C)=CCC4C(C)(CO)CCCC34C)OC2C1O` (centres undefined), for which the Potency result in assay [1] and in assay [2] was “inactive” each time.

For the compound `CC(C)=CCC[C@](C)(O[C@@H]1O[C@H](CO)[C@@H](O)[C@H](O)[C@H]1O)[C@H]1CC[C@]2(C)[C@@H]1[C@H](O)CC1[C@@]3(C)CC[C@H](O)C(C)(C)C3[C@@H](O[C@@H]3O[C@H](CO)[C@@H](O)[C@H](O)[C@H]3O[C@@H]3OC[C@@H](O)[C@H](O)[C@H]3O)C[C@]12C` (some centres undefined), the Potency entry in assay [1] and in assay [2] was “inactive” throughout.

Regarding `CC1CC[C@]2(C(=O)O)CC[C@]3(C(=O)O)C(=CCC4[C@@]5(C)CC[C@H](O[C@@H]6O[C@H](CO)[C@@H](O)[C@H](O)[C@H]6O)C(C)(C)C5CC[C@]43C)C2C1C` (some centres undefined), the Potency result in assay [1] and in assay [2] was “inactive” each time.

As for `C[C@@H]1O[C@@H](O[C@H]2[C@H](O)[C@@H](O[C@@H]3O[C@H](CO)[C@@H](O)[C@H](O[C@@H]4O[C@H](CO)[C@@H](O)[C@H](O)[C@H]4O)[C@H]3O)[C@H](O[C@H]3CC[C@@]4(C)C(=CC[C@@H]5C4CC[C@@]4(C)C5C[C@@H]5OC6(CC[C@@](C)(CO[C@@H]7O[C@H](CO)[C@@H](O)[C@H](O)[C@H]7O)O6)[C@@H](C)[C@@H]54)C3)O[C@@H]2CO)[C@H](O)[C@H](O)[C@H]1O` (some centres undefined), the activity change, negative = inhibition in assay [1] was 33% [at 19.1 µM]. Moreover, the outcome in assay [2] is “inactive [at 10.7 µM]”.

Take `CC1CCC2C(C)(C)[C@@H](O)CC[C@]2(C)C12Cc1c(O)cc3c(c1O2)CN(C(CCC(=O)O)C(=O)O)C3=O` (some centres undefined): the Potency result in assay [1] and in assay [2] was “inactive” throughout.

Regarding `O=C1NC(Cc2c[nH]c3ccccc23)C(=O)NC1Cc1cnc[nH]1` (centres undefined), the Potency entry in assay [1] and in assay [2] was “inactive” in each case.

With `C[S+](CC[C@H](N)C(=O)[O-])C[C@H]1O[C@@H](n2cnc3c(N)ncnc32)[C@H](O)[C@@H]1O` (some centres undefined), the Potency result in assay [1] and in assay [2] was “inactive” each time.

As for `CC(C)[C@H]1CC[C@@]2(O)COC(=O)[C@H]2[C@@H]1/C=C(\CO)C(=O)O`, the Potency result in assay [1] and in assay [2] was “inactive” throughout.

For the compound `CCN(CC)Cc1ccc(C(=O)N(CCc2ccccc2OC)[C@@H]2CCNC2)cc1`, the Potency result in assay [1] and in assay [2] was “inactive” each time.

In the case of `CC(=O)N1CCN(Cc2ccc([C@H](C)Nc3nccc(N4C(=O)OC[C@@H]4C(C)C)n3)cc2)CC1`, the Potency result in assay [1] and in assay [2] was “inactive” in each case.

Regarding `CC(=O)O[C@@H]1C[C@@H](OC(C)=O)C(C)(C)/C=C/[C@H](C)[C@H](OC(C)=O)[C@@]2(O)C[C@H](C)[C@H](OC(=O)c3ccccc3)[C@@H]2/C=C/1C`, the Potency entry in assay [1] and in assay [2] was “inactive” each time.

In the case of `O=C(/C=C/c1cccc(S(=O)(=O)Nc2ccccc2)c1)NO`, the Potency entry in assay [1] and in assay [2] was “inactive” each time.

With `CCOCCn1nc(CC)c2nc(N3CCC(C(=O)O)CC3)nc(Nc3cc(C)ccn3)c21`, the Potency entry in assay [1] and in assay [2] was “inactive” each time.

Turning to `Cc1ccc(-c2ccc3c(ccc4sc5c(c43)NC[C@@H](C)NC5=O)n2)cn1`, the Potency entry in assay [1] and in assay [2] was “inactive” each time.

For the compound `NC1CCC(Nc2cc(-c3cccc(NCc4cccc(F)c4)n3)c(Cl)cn2)CC1` (centres undefined), the Potency result in assay [1] and in assay [2] was “inactive” in each case.

`C=CC(C)(O)CC/C=C(\C)C(=O)OC1C(O)C(CO)OC(OC(=O)C23CCC(C)(C)CC2C2=CCC4C5(C)CCC(OC6OC(COC7OCC(OC(C)=O)C(O)C7OC7OC(COC(C)=O)C(O)C(O)C7O)C(O)C(O)C6O)C(C)(C)C5CCC4(C)C2(C)C(O)C3O)C1OC1OCC(OC2OCC(O)C(OC3OCC(O)C(O)C3O)C2O)C(O)C1O` (centres undefined): the activity change, negative = inhibition in assay [1] was 18.4% [at 19.1 µM]; in assay [2], 18.5% [at 10.7 µM].

As for `C[C@H](C(=O)NC1CCCC1)N(C(=O)Cn1nnc(-c2ccc3c(c2)OCO3)n1)C1CCCCC1`, the Potency entry in assay [1] and in assay [2] was “inactive” throughout.

With `Cc1ccc(S(=O)(=O)Cc2nc(-c3ccc(C(=O)NCc4cccnc4)cc3)oc2C)cc1`, the Potency result in assay [1] and in assay [2] was “inactive” each time.

On to `O=C1OCC(c2ccccc2)=C1Cc1ccccc1`, for which the Potency result in assay [1] and in assay [2] was “inactive” throughout.

Consider `Cn1c(=O)cc(N2CCCC(N)C2)n(Cc2cc(F)ccc2C#N)c1=O` (centres undefined), for which the Potency entry in assay [1] and in assay [2] was “inactive” in each case.

In the case of `Cc1ccccc1-n1c([C@H](C)Nc2nc(N)nc3nc[nH]c23)nc2cccc(C)c2c1=O`, the Potency result in assay [1] and in assay [2] was “inactive” throughout.

For the origin of these results see PubChem BioAssay (NCATS).
